# This excerpt belongs to a sample that is enriched for hits.
# ALOX12 inh: Primary qHTS assay for inhibitors of human arachidonate 12S-lipoxygenase (ALOX12): Round 2. purified 12hLO, xylenol orange hydroperoxide absorbance. Potency, µM (titrated, usually from 108 µM), inactives show at the top dose activity change, negative = inhibition, hits mostly inhibitors. 1.1% of 580,000 active; also: potency is read from the fitted curve at half-maximal effect
# Target sequence (P18054 whole entry, looked up): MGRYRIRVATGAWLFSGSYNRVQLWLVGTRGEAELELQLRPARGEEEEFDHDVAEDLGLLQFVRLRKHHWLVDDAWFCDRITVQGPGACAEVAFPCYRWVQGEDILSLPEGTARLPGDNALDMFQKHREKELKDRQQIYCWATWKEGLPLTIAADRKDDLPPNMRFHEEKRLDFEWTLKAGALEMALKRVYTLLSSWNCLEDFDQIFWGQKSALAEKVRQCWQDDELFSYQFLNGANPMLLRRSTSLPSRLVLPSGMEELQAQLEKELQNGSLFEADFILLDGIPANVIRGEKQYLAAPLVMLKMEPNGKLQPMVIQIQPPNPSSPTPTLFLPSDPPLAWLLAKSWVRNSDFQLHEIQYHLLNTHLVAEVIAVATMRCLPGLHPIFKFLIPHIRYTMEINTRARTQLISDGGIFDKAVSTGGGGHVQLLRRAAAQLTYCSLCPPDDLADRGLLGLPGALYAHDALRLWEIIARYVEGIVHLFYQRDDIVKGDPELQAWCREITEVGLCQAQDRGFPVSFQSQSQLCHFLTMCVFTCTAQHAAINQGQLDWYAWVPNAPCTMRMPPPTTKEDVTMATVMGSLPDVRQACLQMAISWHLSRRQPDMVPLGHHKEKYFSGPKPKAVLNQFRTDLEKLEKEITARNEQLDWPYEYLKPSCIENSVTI
#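 Purified human 12hLO (150 nM final) in 25 mM Hepes, 0.01% Triton X-100, pH 7.0 was preincubated 15 min at room temperature with compound. Then 40 uM arachidonic acid was added, 30 min. Hydroperoxide was read by Fe-XO absorbance ratio 573/405 nm.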
# DT40 TDP1 no CPT: qHTS for Inhibitors of human tyrosyl-DNA phosphodiesterase 1 (TDP1): qHTS in cells in absence of CPT; DT40 Tdp1-/- hTDP1 cells, no CPT, ATP luminescence, 48 h; Potency, µM (doses to about 46.2 µM), inactives show at the top dose activity change, negative = growth inhibition, hits mostly inhibitors; 15% of 420,000 active; AID 686978, 2013; also: potency is read from the fitted curve at half-maximal effect; nearly all actives have a fitted effect of over 55% in size
#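 Stably hTDP1-transfected Tdp1-null chicken DT40 cells were treated with library compounds minus camptothecin and grown for at least 48 hr at 37 °C, after which cellular ATP was quantified by luminescence.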
# HT1080 IDH1KD tx: qHTS for induction of synthetic lethality in tumor cells producing 2HG: qHTS for the HT-1080-IDH1KD cell line. HT-1080 IDH1 knockdown viability, ATP luminescence, 48 h. Potency, µM (top dose mostly 46.1 µM), inactives show at the highest dose activity, negative = toxicity, actives largely listed as cytotoxic. 2% of 360,000 active. AID 686971, 2013;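 also: potency is read from the fitted curve at half-maximal effect; 0% = DMSO wells and -100% = cell-free medium wells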
#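 CellTiter-Glo luminescence after 48 h compound exposure at 37 degrees C of IDH1-knockdown HT-1080 cells in 5% FBS RPMI. %Activity scaled between DMSO wells and cell-free media wells, with curves fitted and assigned curve classes.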
# HT1080NT lethal: qHTS for induction of synthetic lethality in tumor cells producing 2HG: qHTS for the HT-1080-NT fibrosarcoma cell line. HT-1080-NT fibrosarcoma viability, CellTiter-Glo ATP luminescence, 48 h. Potency, µM (highest dose often 46.1 µM), inactives show at the highest dose activity, negative = less viability, most hits filed as cytotoxic. 1.6% of 360,000 active. AID 686970, 2013;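 also: NT is the 2HG producing partner of a matched IDH1 knockdown line; potency is read from the fitted curve at half-maximal effect; 0% = DMSO-treated cells and -100% = media-only wells without cells; nearly all actives have a fitted effect of over 55% in size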
#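 Read-out is CellTiter-Glo luminescence after 10 minutes at room temperature, following 48 hours' compound treatment of HT-1080-NT cells (750 cells/well, RPMI, 5% FBS, 37 degrees C).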
# TDP1 cell CPT: qHTS for Inhibitors of human tyrosyl-DNA phosphodiesterase 1 (TDP1): qHTS in cells in presence of CPT | Potency, µM (titrated, usually from 46.2 µM), without a hit: top-dose activity change, negative = growth inhibition, hits mostly inhibitors | 12% of 420,000 active | chicken DT40 Tdp1-/-;hTDP1 cells + 20 nM CPT, ATP luminescence, 48 h; also: potency is read from the fitted curve at half-maximal effect; nearly all actives have a fitted effect of over 55% in size
#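 Cell growth measured by CellTiter-Glo luminescence after a minimum 48 h, 37 C compound exposure with 20 nM CPT in Tdp1-knockout DT40 cells stably expressing hTDP1, seeded 400/well; qHTS titration format.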
# IL-1B inflam inh: qHTS for Inhibitors of Inflammasome Signaling: IL-1-beta AlphaLISA Primary Screen | THP-1 LPS/ATP IL-1B secretion, AlphaLISA, 16 h; stronger effect = lower value | activity change, % at 57.5 µM | 4.7% of 360,000 active | AID 743279, 2014; in the data active = activity change below about -50%; inconclusive = mostly about -30% to -49%
#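 Secreted IL-1B measured by AlphaLISA bead assay after 16 h compound exposure of THP-1 cells; compounds (final up to 57.5 uM) added 1 h before LPS (250 ng/mL) and ATP (1.25 mM) stimulation; lower signal means less secretion.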
# * = called active by the depositor; i = inactive; ? = inconclusive; / = no result given; ! = not active in a repeat; [ ] = dose if it differs, or a comment. Unless noted, calls follow the shape of the dose curve; as a rule, active = well fitted curve in the direction sought with a large enough effect; inconclusive = small, poorly fitted or top-dose-only effect, or another doubt; inactive = no such curve, though single readings can be large; an effect the other way counts as inactive or inconclusive. Unless noted, % is scaled to controls: 0 for no effect and ±100 for the full control effect.
SMILES,ALOX12 inh,DT40 TDP1 no CPT,HT1080 IDH1KD tx,HT1080NT lethal,TDP1 cell CPT,IL-1B inflam inh
Cn1nc(-c2ccccc2)cc1[C@H]1CN2CC[C@H]1C[C@@H]2CNC(=O)c1ccco1,43%[176 µM],/,/,/,/,/
CC1=CC(=C2C(=O)NC(=O)NC2=O)C=C(C(F)(F)F)N1C(C)C,-5%,2%,5%,14%,-1%,-3
Cc1ccc(-n2nc3c(N4CCC(C(=O)NCc5ccccc5Cl)CC4)nnc(C)c3c2C)cc1,?,5.8µM*,/,/,15µM*,/
Cc1[nH]c2ccccc2c1CCCNC1CCCCC1,-13%,18µM*,-18%,-16%,?,?
CCCN1CC[C@@H](CO)N(C)c2nc(C)ccc2C1,93%[176 µM],/,/,/,/,/
NCCCCN=C(N)N,0%,6.7µM*!,/,/,8.4µM*!,/
O=c1c2ccccc2nc(/C=C\c2ccccc2F)n1-c1ccc(O)cc1,0%,?,/,/,?,/
OC[C@@H](O)[C@H]1O[C@@H]2O[C@H](C(Cl)(Cl)Cl)O[C@@H]2[C@H]1O,/,0%,/,/,6%,/
COC1C(O)C(C)O[C@@H](OC2CC[C@@]3(C)C4CC[C@]5(C)C(C6=CC(=O)OC6)CC[C@@]5(O)C4CC[C@@H]3C2)C1O (stereo partly drawn),/,0.65µM*,/,/,1µM*,/
COc1cc(OC)c(OC)cc1CNCCc1cccc(F)c1,?,?,0%,-9%,-27%,-17
O=c1c2ccccc2nc(/C=C/c2cccc3ccccc23)n1-c1ccc(Cl)cc1,-13%,26µM*,/,/,21µM*,/
O=C1NC[C@H](CCCCN2C[C@@H](Cc3ccccc3)N(CC3CCCCC3)C(=O)C2=O)N(CCC2CCCCC2)C1=O,?,13µM*,-25%,-20%,18µM*,-1
Cc1ccsc1C(=O)C1CCCN(Cc2cccn2-c2ccccn2)C1 (stereo not drawn),0%,?,?,?,21µM*,-25
COC(=O)C1=C(N)OC(C)=C(C(C)=O)C12C(=O)N(C)c1ccccc12 (stereo not drawn),7%,21µM*,0%,6%,?,2
O=C(Cc1ccc(F)cc1Cl)N1C[C@H]2CC[C@@H]1CN(Cc1cccnc1)C2,15%,/,/,/,/,/
Cn1nc(C(C)(C)C)cc1C(=O)N1CCCCC1c1cc(C(=O)Nc2ccc(F)c(Cl)c2)no1 (stereo not drawn),0%,?,?,?,21µM*,-64*
COc1c(Cl)cc(Cl)cc1C(=O)Nc1cccc(-c2nc3ccccc3o2)c1C,-1%,?,/,/,?,/
O=C(NC1CC1)[C@H]1CN2CC[C@H]1C[C@@H]2Cn1cc(-c2ccc(-c3ccccc3)cc2)nn1,4%[176 µM],/,/,/,/,/
CCCCCc1nc2ccccc2c(=O)n1-c1ccc(C)cc1,-22%,?,/,/,-25%,/
CC1OC(OC2CCC3(C=O)[C@H]4CCC5(C)C(C6=CC(=O)OC6)CCC5(O)[C@@H]4CCC3(O)C2)CC2OC(C)(C)OC12 (stereo partly drawn),19%,/,/,/,/,/
CCCS(=O)(=O)NC[C@H]1C[C@@H]2CCN1C[C@@H]2c1cc(-c2ccc(F)cc2)nn1C,15%[176 µM],/,/,/,/,/
CCn1c(N)c(C(=O)NC)sc1=S,?,16µM*,18%,15%,18µM*,-20
COc1cc2c(cc1Oc1cccc(N(C)C)c1)NC(=O)C21CCN(Cc2ccccc2)CC1,89µM*,/,/,/,/,/
O=C1NC(=O)N(CC2CCCO2)C(=O)/C1=C/c1cccs1 (stereo not drawn),0%,?,3%,23%,?,37
CN1CCC(c2c[nH]c3ccccc23)C1 (stereo not drawn),-17%,?,-9%,-3%,-12%,?
SMILES,ALOX12 inh,DT40 TDP1 no CPT,HT1080 IDH1KD tx,HT1080NT lethal,TDP1 cell CPT,IL-1B inflam inh
CCCCCc1nc2ccccc2c(=O)n1-c1ccccc1[N+](=O)[O-],-12%,16µM*,3%,-14%,?,-6
O=[N+]([O-])c1cccc2cccnc12,8%,/,/,/,/,/
C[C@H]1CCCC(=O)CCCCCc2cc(O)cc(O)c2C(=O)O1,-3%,18µM*,?,?,?,25
CC12CCC(O)CC1CC[C@@H]1[C@@H]2CCC2(C)[C@H](C3=CC(=O)OC3)CCC12O (stereo partly drawn),-31%,/,/,/,/,/
c1ccc(CNCCc2c[nH]c3ccccc23)cc1,?,-29%,1%,-10%,-24%,-10
COC1C(O)C(C)O[C@H](OC2CC[C@@]3(C=O)C4CC[C@]5(C)C(C6=CC(=O)OC6)CC[C@@]5(O)C4CC[C@@H]3C2)C1O (stereo partly drawn),/,0.37µM*,/,/,0.65µM*,/
COC(=O)C1=C(c2ccccc2OCc2ccccc2)C[C@@H]2CC[C@H]1N2C(=O)NCc1ccc(C(F)(F)F)cc1,7%,?,-28%,-13%,?,?
O=C(CF)NC(NC(=S)Nc1cccc([N+](=O)[O-])c1)C(Cl)(Cl)Cl (stereo not drawn),?,?,7%,4%,21µM*,-19
Cc1[nH]cnc1CN1C[C@H](c2ccc3c(c2)OCO3)[C@@H]2[C@H]1C1CCN2CC1,-16%,/,/,/,/,/
CC(C)NC1CNC1,43%[365 µM],/,/,/,/,/
CC(=O)Nc1ccc(S(=O)(=O)NC[C@H]2C[C@@H]3CCN2C[C@@H]3c2cc(C3CCCC3)nn2C)cc1,35%,/,/,/,/,/
COc1cccc(C(c2nnnn2C2CCCC2)N2CCC3(CC2)C(=O)NCN3c2ccccc2)c1OC (stereo not drawn),-3%,15µM*,?,?,?,?
CC(C)OP(=O)(OC(C)C)C(Nc1ccccc1)c1cccc2c1OCO2 (stereo not drawn),9%,?,-2%,2%,?,-19

# From PubChem BioAssay
